The structures appear in SMILES notation. Out of some 39,000 compounds screened, about 3,300 (8.5%) were called active. The entries come from a sample that favours actives as a whole.

This note sets out measurements from the antibiotic and cytotoxicity screens of Wong et al. (2023).

For this assay, the system named is HepG2. Nature of the assay: cytotoxicity call (relative viability < 0.9). The following applies: 10 µM.
Take `COc1ccc(S(=O)(=O)N(C)C[C@@H]2Oc3ccc(NC(=O)CCN4CCOCC4)cc3C(=O)N([C@H](C)CO)C[C@@H]2C)cc1`: the cytotoxicity call was “inactive”.
Under `COc1ccc(S(=O)(=O)N2C[C@@H](O)COC[C@H]3O[C@H](CC(=O)NCc4ccc(Cl)c(Cl)c4)CC[C@@H]32)cc1` stands “inactive”; under `COc1ccc(-n2nc(C(=O)NCC(=O)N3CCN(c4ccccc4)CC3)c3ccccc3c2=O)c(OC)c1`, “inactive”.
Under `Cc1ccc(S(=O)(=O)Nc2ccc3c(c2)C(=O)N([C@H](C)CO)C[C@H](C)[C@@H](CN(C)C(=O)Cc2ccccc2)OCCCC[C@H](C)O3)cc1` stands “inactive”; under `C[C@@H]1CN([C@H](C)CO)C(=O)Cc2cc(NC(=O)Nc3ccccc3)ccc2O[C@@H]1CN(C)S(=O)(=O)c1cn(C)cn1`, “inactive”; under `Cn1c(=O)c(=O)n(C)c2cc(S(=O)(=O)CCC(=O)NCc3ccccc3)ccc21`, “inactive”.
The result for `c1ccc(Cn2c(-c3ccc(OC[C@H](C4CCNCC4)n4c(-c5ccccc5)nc5ccccc54)cc3)nc3ccccc32)cc1` reads “active”; that for `O=C(CCCCCCC(=O)Nc1ccc(C(=O)NCCOCCOCCNC(=O)c2ccc(NC(=O)CCCCCCC(=O)NO)cc2)cc1)NO`, “inactive”.
Take `Cc1ccc(S(=O)(=O)N(C)C[C@@H]2Oc3ncc(Br)cc3C(=O)N([C@H](C)CO)C[C@@H]2C)cc1`: the cytotoxicity call was “inactive”.
The result for `C[C@H]1CN([C@@H](C)CO)C(=O)c2c(c3ccccc3n2C)-c2ccccc2CO[C@H]1CN(C)C(=O)Nc1ccc(-c2ccccc2)cc1` reads “active”; that for `C[C@H]1CCCCO[C@H](CN(C)C(=O)Nc2cccc3ccccc23)[C@@H](C)CN([C@@H](C)CO)C(=O)c2cc(NC(=O)NC3CCCCC3)ccc2O1`, “inactive”; that for `COc1ccc(S(=O)(=O)Nc2ccc3c(c2)C(=O)N([C@H](C)CO)C[C@H](C)[C@@H](CN(C)C(=O)Nc2cccc4ccccc24)OCCCC[C@@H](C)O3)cc1`, “inactive”.
Under `C[C@@H]1CN([C@H](C)CO)C(=O)c2cc(NS(=O)(=O)c3ccc(Cl)cc3)ccc2O[C@@H](C)CCCCO[C@H]1CN(C)Cc1ccc2c(c1)OCO2` stands “inactive”; under `COC(=O)Nc1nc2ccc(S(=O)c3ccccc3)cc2[nH]1` (configuration not stated), “active”; under `C[C@@H]1CN([C@@H](C)CO)C(=O)c2cc(NC(=O)Nc3cccc4ccccc34)ccc2O[C@@H](C)CCCCO[C@@H]1CN(C)CC1CCCCC1`, “active”.
Under `O=c1ccn(C2OC(CO)C(O)C2O)c(=O)[nH]1` (configuration not stated) stands “inactive”.
For the compound `C[C@H](CO)N1C[C@H](C)[C@@H](CN(C)C(=O)Cc2ccccc2)OCCCC[C@H](C)Oc2ccc(NS(=O)(=O)c3ccc(F)cc3)cc2C1=O`, the cytotoxicity call was “inactive”.
Under `COC(=O)C1(C)CCCC2(C)c3ccc(C(C)C)cc3C(=O)CC12` (configuration not stated) stands “inactive”; under `COCC(=O)Nc1ccc2c(c1)C(=O)N(C)[C@H]1CC[C@@H](CC(=O)N3CCc4ccccc4C3)O[C@H]1CO2`, “inactive”; under `C[C@H](CO)N1C[C@H](C)[C@@H](CN(C)C(=O)NC2CCCCC2)OCc2ccccc2-c2c(n(C)c3ccccc23)C1=O`, “inactive”.
For `C[C@@H]1CCCCO[C@H](CN(C)Cc2ccccc2)[C@@H](C)CN([C@@H](C)CO)C(=O)c2cc(NC(=O)c3ccncc3)ccc2O1`, the cytotoxicity call is “inactive”.
The result for `COCC(=O)N1[C@H](C(=O)NCc2ccccc2)[C@@H](CO)[C@@H]2Cn3c(cccc3=O)[C@@H]21` reads “inactive”; that for `CN1C(=O)c2cc(NC(=O)c3ccc(C(F)(F)F)cc3)ccc2OC[C@@H]2O[C@@H](CC(=O)NC3Cc4ccccc4C3)CC[C@@H]21`, “active”; that for `Cc1ccc(S[C@]2(C(=O)NC(C)C)CC(=O)N(Cc3ccccc3Cl)[C@@H]2c2ccc(CO)cc2)cc1`, “inactive”.
The result for `C[C@H]1CN([C@@H](C)CO)C(=O)c2cc(NC(=O)Nc3ccc(F)cc3)ccc2O[C@H]1CN(C)Cc1ccc(-c2ccccc2)cc1` reads “inactive”.
Under `O=C(CCCCCNC(=O)OCc1ccc(CO[C@@H]2C[C@H](c3ccc(Br)cc3)C=C(C(=O)N3CCN(Cc4ccccc4)CC3)O2)cc1)NO` stands “inactive”; under `C[C@@H]1CCCCO[C@@H](CN(C)Cc2ccccc2)[C@@H](C)CN([C@@H](C)CO)C(=O)c2cc(NS(=O)(=O)c3ccccc3)ccc2O1`, “active”.
`Cc1ccc(S(=O)(=O)Nc2ccc3c(c2)C(=O)N([C@@H](C)CO)C[C@@H](C)[C@@H](CN(C)C(=O)Nc2ccc4c(c2)OCO4)OCCCC[C@H](C)O3)cc1`: the cytotoxicity call was “inactive”.
For `COC(=O)C[C@H]1CC[C@@H]2[C@H](COC[C@@H](O)CN2S(=O)(=O)c2ccccc2C)O1`, the cytotoxicity call was “inactive”.
Consider `CN(C)CC#Cc1ccc([C@@H]2[C@H]3CN(C(=O)c4cccnc4)CC(=O)N3[C@H]2CO)cc1`, for which the cytotoxicity call is “inactive”.
Turning to `CCc1ccc(CCOc2ccc(CC3SC(=O)NC3=O)cc2)nc1.Cl` (configuration not stated), the cytotoxicity call is “inactive”.
As to `Cn1cnc(S(=O)(=O)N[C@@H]2C=C[C@@H](CC(=O)NCC3CC3)O[C@H]2CO)c1`, the cytotoxicity call was “inactive”.
The result for `O=C(C[C@H]1CC[C@@H]2[C@H](COC[C@@H](O)CN2Cc2cc(F)ccc2F)O1)N[C@@H]1CCN(Cc2ccccc2)C1` reads “active”; that for `COc1ccc(S(=O)(=O)Nc2ccc3c(c2)C(=O)N([C@H](C)CO)C[C@H](C)[C@H](CN(C)S(=O)(=O)c2c(C)noc2C)O3)cc1`, “inactive”.
Take `C[C@H]1CN([C@@H](C)CO)C(=O)c2cc(NS(=O)(=O)c3ccc(Cl)cc3)ccc2O[C@H]1CN(C)Cc1ccc(-c2ccccc2)cc1`: the cytotoxicity call is “inactive”.
As to `C[C@@H]1CN([C@H](C)CO)C(=O)Cc2cc(NC(=O)Nc3ccccc3)ccc2O[C@H]1CN(C)Cc1ccc(Oc2ccccc2)cc1`, the cytotoxicity call was “active”.
For the compound `C[C@]1(CC(=O)O)C(=O)N=C2C=CC=CN21`, the cytotoxicity call is “inactive”.
For `C[C@@H]1CN([C@@H](C)CO)C(=O)c2cc(NC(=O)Nc3ccccc3)ccc2O[C@@H](C)CCCCO[C@H]1CN(C)S(=O)(=O)c1ccc(Cl)cc1`, the cytotoxicity call was “active”.
On to `C[C@H]1CCCCO[C@H](CN(C)C(=O)c2ccccc2)[C@@H](C)CN([C@@H](C)CO)C(=O)c2cc(NS(=O)(=O)c3ccc(Cl)cc3)ccc2O1`, for which the cytotoxicity call was “inactive”.
Under `COc1cccc(S(=O)(=O)N(C)C[C@H]2Oc3cc(C4=CCCC4)ccc3S(=O)(=O)N([C@@H](C)CO)C[C@@H]2C)c1` stands “inactive”.
For the compound `C[C@@H]1CN([C@@H](C)CO)S(=O)(=O)c2ccc(C#Cc3ccncc3)cc2O[C@@H]1CN(C)C(=O)C1CCCCC1`, the cytotoxicity call is “active”.
The result for `C[C@H](CO)N1C[C@H](C)[C@@H](CN(C)C(=O)NC2CCCCC2)Oc2ccc(NC(=O)Nc3cccc4ccccc34)cc2CC1=O` reads “inactive”; that for `C[C@H](CO)N1C[C@H](C)[C@H](CN(C)Cc2ccc(C(=O)O)cc2)Oc2ccc(NS(C)(=O)=O)cc2C1=O`, “inactive”.
The result for `Cc1noc(C)c1S(=O)(=O)Nc1ccc2c(c1)C(=O)N([C@@H](C)CO)C[C@@H](C)[C@@H](CN(C)S(=O)(=O)c1ccc(F)cc1)O2` reads “inactive”.
In the case of `CC(C)NC(=O)Nc1ccc2c(c1)C(=O)N([C@@H](C)CO)C[C@H](C)[C@H](CN(C)S(=O)(=O)c1ccc(F)cc1)O2`, the cytotoxicity call is “inactive”.
`CN1C(=O)c2cc(NC(=O)c3ccc(F)c(F)c3)ccc2OC[C@@H]2O[C@@H](CC(=O)N3CCOCC3)CC[C@H]21`: the cytotoxicity call is “inactive”.
Take `C[C@@H]1CCCCO[C@H](CN(C)Cc2ccc(C(F)(F)F)cc2)[C@H](C)CN([C@@H](C)CO)C(=O)c2cc(NC(=O)Nc3ccc4c(c3)OCO4)ccc2O1`: the cytotoxicity call is “active”.
Under `C[C@@H]1CCCCO[C@@H](CN(C)C(=O)Nc2cccc3ccccc23)[C@@H](C)CN([C@H](C)CO)C(=O)c2cc(NS(=O)(=O)c3cn(C)cn3)ccc2O1` stands “inactive”; under `C[C@@H]1CN([C@@H](C)CO)C(=O)c2cccc(NS(=O)(=O)c3ccccc3)c2O[C@@H]1CN(C)Cc1ccc(Cl)c(Cl)c1`, “inactive”.
The result for `C[C@@H]1CN([C@@H](C)CO)C(=O)Cc2cc(NS(=O)(=O)c3ccc(Cl)cc3)ccc2O[C@H]1CN(C)Cc1ccc(Cl)c(Cl)c1` reads “inactive”.
Under `COc1ccc(S(=O)(=O)N(C)C[C@H]2Oc3ccc(NS(=O)(=O)c4ccccc4)cc3C(=O)N([C@@H](C)CO)C[C@H]2C)cc1` stands “inactive”; under `Cc1cccc(S(=O)(=O)N2C[C@H](O)COC[C@@H]3O[C@H](CC(=O)NCCCN4CCOCC4)CC[C@H]32)c1`, “inactive”.
For `Cc1ccc(Nc2nc(-c3ccc(C)cc3)c(C)s2)cc1`, the cytotoxicity call was “inactive”.
On to `COc1ccc(CN(C)C[C@@H]2Oc3c(NC(=O)c4ccc(-c5nccs5)cc4)cccc3C(=O)N([C@@H](C)CO)C[C@H]2C)cc1`, for which the cytotoxicity call is “active”.
Under `Cc1ccc(S(=O)(=O)Nc2ccc3c(c2)C(=O)N([C@@H](C)CO)C[C@@H](C)[C@H](CN(C)S(=O)(=O)c2ccc(F)cc2)O3)cc1` stands “inactive”; under `COCC#Cc1ccc2c(c1)O[C@H](CN(C)S(=O)(=O)c1cccc(OC)c1)[C@@H](C)CN([C@@H](C)CO)S2(=O)=O`, “inactive”; under `C[C@@H]1CN([C@@H](C)CO)C(=O)Cc2cc(NC(=O)C3CC3)ccc2O[C@H]1CN(C)S(=O)(=O)c1cccs1`, “inactive”.
Turning to `C[C@@H]1CCCCO[C@H](CN(C)Cc2ccncc2)[C@H](C)CN([C@H](C)CO)C(=O)c2cc(NC(=O)c3ccccc3)ccc2O1`, the cytotoxicity call was “inactive”.
As to `COCCNC(=O)C[C@H]1C[C@H]2c3cc(NC(=O)CN(C)C)ccc3O[C@H]2[C@@H](CO)O1`, the cytotoxicity call is “inactive”.
The result for `Cc1nc2c(cc1C(=O)NN)c(=O)n(C)c(=O)n2C` reads “inactive”; that for `COc1cc([C@@H]2c3cc4c(cc3[C@@H](O[C@@H]3O[C@@H]5CO[C@@H](C)O[C@H]5[C@H](O)[C@H]3O)[C@H]3COC(=O)[C@H]23)OCO4)cc(OC)c1O`, “active”.
Under `Cc1cccnc1[C@@H](NC(=O)C1CCN(CCOc2ccc(Cl)cc2Cl)CC1)c1ccc(Cl)cc1` stands “inactive”.
For the compound `Cn1cnc(S(=O)(=O)N2CC[C@@H](O)[C@@H]2Cc2cnn(C)c2)c1`, the cytotoxicity call is “inactive”.
`CC(C)NC(=O)N(C)C[C@H]1Oc2ccc(NC(=O)Nc3ccc4c(c3)OCO4)cc2C(=O)N([C@H](C)CO)C[C@H]1C`: the cytotoxicity call was “inactive”.
Turning to `C=CC[C@@H](CC(=O)N[C@@H](CO)Cc1ccccc1)C(=O)NCCOC(=O)[C@H](CC=C)CC(=O)OC(C)(C)C`, the cytotoxicity call was “inactive”.
The result for `Cc1ccc(S(=O)(=O)N(C)C[C@@H]2OCCCC[C@H](C)Oc3ccc(NC(=O)Nc4ccc(F)cc4)cc3C(=O)N([C@@H](C)CO)C[C@@H]2C)cc1` reads “inactive”; that for `CC(C)N1C[C@@H](C)[C@H](CN(C)Cc2ccc(Oc3ccccc3)cc2)Oc2c(C(=O)Nc3ccncc3)cccc2C1=O`, “inactive”; that for `C[C@@H]1CN([C@H](C)CO)C(=O)c2cc(Br)cnc2O[C@H]1CN(C)C(=O)Nc1ccccc1F`, “inactive”.
Under `CCN(CCCCOC(=O)c1ccc(OC)c(OC)c1)C(C)Cc1ccc(OC)cc1.Cl` (configuration not stated) stands “active”; under `C[C@H](CO)N1C[C@H](C)[C@@H](CN(C)Cc2ccc3c(c2)OCO3)Oc2ccc(NC(=O)Cn3cnnn3)cc2C1=O`, “inactive”.
Under `CC(C)(C)C(=O)C[C@@H](Nc1ccccc1)c1ccc(Cl)cc1` stands “inactive”; under `C[C@@H]1CN([C@@H](C)CO)C(=O)c2cc(N(C)C)ccc2O[C@@H](C)CCCCO[C@@H]1CN(C)C(=O)Nc1ccc(C(F)(F)F)cc1`, “active”; under `C[C@H](CO)N1C[C@H](C)[C@@H](CN(C)CC2CCCCC2)Oc2ccc(NC(=O)CCCCCC(=O)Nc3ccccc3N)cc2C1=O`, “active”.
In the case of `COc1cc2c(cc1OC)CN(C(=O)[C@@H]1[C@H]3C(=O)O[C@H](c4ccccc4)[C@H](c4ccccc4)N3[C@H](c3ccc(O)cc3)[C@@]13C(=O)Nc1ccc(C#CC4(O)CCCCCC4)cc13)CC2`, the cytotoxicity call was “inactive”.
For the compound `CC(C)(C)[S@](=O)N1Cc2cc(C(=O)NCc3ccc4c(c3)OCO4)nc(-c3cccc(-c4cccnc4)c3)c2[C@@H]1CCO`, the cytotoxicity call is “inactive”.
For `CC(C)NC(=O)N(C)C[C@H]1OCCCC[C@H](C)Oc2ccc(NS(=O)(=O)c3cn(C)cn3)cc2C(=O)N([C@@H](C)CO)C[C@@H]1C`, the cytotoxicity call is “inactive”.
As for `Cc1noc(C)c1S(=O)(=O)Nc1ccc2c(c1)C(=O)N([C@@H](C)CO)C[C@@H](C)[C@H](CN(C)C(=O)Nc1ccc(C(F)(F)F)cc1)OCCCC[C@H](C)O2`, the cytotoxicity call was “inactive”.
